Source: the supplement of paper PMC6992640

Legend:
HCI01 = cells of a triple-negative basal-like breast cancer xenograft; assay: cell viability of combination (% of vehicle); higher = less cytotoxic; conditions: 1 µM; 72 h; partner dose: 10 nM
Description: (§1)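 PDX cells were treated for 72 h with each drug at 1 µM plus afatinib (10 nM; 1 µM for WHIM30). Luciferase viability is expressed as percent of vehicle.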

WHIM2 = cells of a triple-negative basal-like breast cancer xenograft; assay: as above; conditions: 1 µM; 72 h; partner dose: 10 nM
Description: as §1

Row | Compound | cell viability of combination (HCI01) | cell viability of combination (WHIM2)
1 | O=C(c1ccc(F)c(F)c1Nc1ccc(I)cc1F)N1CC(O)(C2CCCCN2)C1 (centres undefined) [Cobimetinib] + CN(C)C/C=C/C(=O)Nc1cc2c(Nc3ccc(F)c(Cl)c3)ncnc2cc1O[C@H]1CCOC1 [Afatinib] | 42.2 | 27
2 | CS(=O)(=O)O.Cc1c(O)cccc1C(=O)NC(CSc1ccccc1)C(O)CN1CC2CCCCC2CC1C(=O)NC(C)(C)C (centres undefined) [Nelfinavir Mesylate] + CN(C)C/C=C/C(=O)Nc1cc2c(Nc3ccc(F)c(Cl)c3)ncnc2cc1O[C@H]1CCOC1 [Afatinib] | 44.5 | 53.6
3 | Cc1ccc(-n2[nH]c(C)c(NN=C3C=CC=C(c4cccc(C(=O)O)c4)C3=O)c2=O)cc1C [Eltrombopag] + CN(C)C/C=C/C(=O)Nc1cc2c(Nc3ccc(F)c(Cl)c3)ncnc2cc1O[C@H]1CCOC1 [Afatinib] | 52.9 | 48.5
4 | CCCCCOc1ccc(-c2ccc(-c3ccc(C(=O)N[C@H]4C[C@@H](O)[C@@H](O)NC(=O)[C@@H]5[C@@H](O)[C@@H](C)CN5C(=O)[C@H]([C@@H](C)O)NC(=O)[C@H]([C@H](O)[C@@H](O)c5ccc(O)cc5)NC(=O)[C@@H]5C[C@@H](O)CN5C(=O)[C@H]([C@@H](C)O)NC4=O)cc3)cc2)cc1 [Anidulafungin] + CN(C)C/C=C/C(=O)Nc1cc2c(Nc3ccc(F)c(Cl)c3)ncnc2cc1O[C@H]1CCOC1 [Afatinib] | 55.5 | 43
5 | Oc1c(Cl)cc(Cl)c2cccnc12 [Chloroxine] + CN(C)C/C=C/C(=O)Nc1cc2c(Nc3ccc(F)c(Cl)c3)ncnc2cc1O[C@H]1CCOC1 [Afatinib] | 56.1 | 45.9
6 | CC[C@@]1(O)C(=O)OCc2c1cc1n(c2=O)Cc2cc3c(CN(C)C)c(O)ccc3nc2-1.Cl [Topotecan HCl] + CN(C)C/C=C/C(=O)Nc1cc2c(Nc3ccc(F)c(Cl)c3)ncnc2cc1O[C@H]1CCOC1 [Afatinib] | 41.4 | 25.2
7 | CN1CCC(COc2cnc(-c3cccc(Cn4nc(-c5cccc(C#N)c5)ccc4=O)c3)nc2)CC1 + CN(C)C/C=C/C(=O)Nc1cc2c(Nc3ccc(F)c(Cl)c3)ncnc2cc1O[C@H]1CCOC1 [Afatinib] | 39.9 | 51
